Experimental findings from PubChem BioAssay AID1220 (Sanford-Burnham Center for Chemical Genomics, 2008) are described below.

“And” between values parts separate entries of the source, which are not always exact repeats. Equal entries are not always repeated. The campaign covered roughly 190,000 compounds. About 1,300 (0.68%) were called active. Rule as the data show it: active = inhibition above about 50%; inactive = the rest. The list comes from a sample in which actives are over-represented; it also holds similar structures and randomly drawn compounds. More than one record can exist for a structure, and the calls need not agree.

This assay deals with Mannose-6-phosphate isomerase (Homo sapiens) (UniProt P34949). The assay can be described thus: human PMI inhibitors, high substrate, primary screen, biochemical, fluorescence intensity, high mannose 6-phosphate (AID 1220). The following applies: recombinant PMI enzyme, coupled fluorescence intensity; at 20 µM; stronger effect = higher value.
Sequence of Mannose-6-phosphate isomerase (Homo sapiens) (P34949 whole entry, looked up): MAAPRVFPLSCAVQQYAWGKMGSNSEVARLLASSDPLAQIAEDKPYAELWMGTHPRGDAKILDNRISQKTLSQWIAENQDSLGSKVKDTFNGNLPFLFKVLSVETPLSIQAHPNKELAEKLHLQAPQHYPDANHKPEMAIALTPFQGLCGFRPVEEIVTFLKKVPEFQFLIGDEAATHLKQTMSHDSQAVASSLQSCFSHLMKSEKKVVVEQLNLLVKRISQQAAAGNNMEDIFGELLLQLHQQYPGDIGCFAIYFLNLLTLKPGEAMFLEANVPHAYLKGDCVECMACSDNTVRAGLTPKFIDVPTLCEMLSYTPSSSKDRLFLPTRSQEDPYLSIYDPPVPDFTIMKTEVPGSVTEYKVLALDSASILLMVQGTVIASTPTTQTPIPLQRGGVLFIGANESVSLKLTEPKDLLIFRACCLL
For `CCC(=Nc1ccc(OC)cc1OC)c1c(O)n(C)c(=O)n(C)c1=O`, the inhibition is 53.9% (active).
On to `O=C(NC(C(Cl)Cl)N1CCOCC1)c1ccccc1` (stereo not given), for which the inhibition was -6.2% (inactive).
For `O=[N+]([O-])c1ccc(N2CCCCC2)c2ncccc12`, the inhibition was 72.6% (active).
Take `O=C(N/N=C/c1c(O)n(CCc2ccccc2)c(=O)[nH]c1=O)c1ccncc1`: the inhibition is -28.2% (inactive).
Regarding `COCCCn1c(N)c(C(=O)NCCC(C)C)c2nc3ccccc3nc21`, the inhibition is 63.7% (active).
To `CCN1CCN(c2ccc(N)cc2)CC1` belongs 35.6% (inactive); to `O=C(c1ccc2c(c1)ncn2-c1ccc(F)cc1F)N1CCC2(CC1)OCCO2`, -2.9% (inactive); to `Cc1ccc2cc(C=C(C#N)C#N)c(Cl)nc2c1`, 57.1% (active).
As for `COC(=O)CNC(=O)c1cn(CCC#N)nc1-c1ccc(F)cc1`, the inhibition was -0.2% (inactive).
With `CC(C)CCN1CCN(Cc2c(F)cccc2Cl)CC1CCO` (stereo not given), the inhibition was -1.1% (inactive).
Turning to `CCN(CC)CCN=Cc1c(O)n(CCC2=CCCCC2)c(=O)[nH]c1=O`, the inhibition was 1.6% (inactive).
For `Cc1cccc(C)c1NC(=O)c1cccn(Cc2ccc3c(c2)OC(F)(F)O3)c1=O`, the inhibition was 9.6% (inactive).
For the compound `O=[N+]([O-])c1ccc(N2CCCCCC2)c2ncccc12`, the inhibition is 63.7% (active).
For the compound `CC(=O)c1ccc2c(c1)C1C(Cl)C(Sc3ccccc3[N+](=O)[O-])CC1C(c1ccccc1)N2` (stereo not given), the inhibition was -67.2% (inactive).
In the case of `CC(C)CNC(=O)c1c(N)n(Cc2ccco2)c2nc3ccccc3nc12`, the inhibition was -12.2% (inactive).
Consider `COc1ccc(CCn2c(O)c(/C=N/NC(=O)c3ccncc3)c(=O)[nH]c2=O)cc1OC`, for which the inhibition was -12.8% (inactive).
With `COc1cc(CN2CCCC(C(=O)c3sccc3C)C2)cc(OC)c1O` (stereo not given), the inhibition was 65.3% (active).
As for `CNC(=O)Oc1cccc(-c2cn3cc(OC(=O)NC)ccc3n2)c1`, the figure is 54.4% (active).
As for `COc1cc(/C=N/NP(=S)(c2ccccc2)c2ccccc2)ccc1O`, the figure is 4.4% (inactive); as for `Cc1ccnc(-n2c(-c3ccccc3)nc3ccccc3c2=O)c1`, 15.9% (inactive).
As for `CCN(CC)C(=O)N[C@H]1C[C@@H]2c3cccc4[nH]cc(c34)C[C@H]2N(C)C1`, the figure is -0.8% (inactive); as for `CN1CN=C(N[N+](=O)[O-])N(Cc2ccco2)C1`, -10.4% (inactive).
`Oc1ccc(/C=N/NP(=S)(c2ccccc2)c2ccccc2)c(O)c1O`: the inhibition is 52.2% (active).
As for `CN(C)c1ccc(C=C(C#N)C#N)cc1`, the figure is -8.3% (inactive); as for `CC(C)C[C@H]1C(=O)N2CCCC2[C@]2(O)O[C@](NC(=O)[C@@H]3C=C4c5cccc6[nH]cc(c56)CC4N(C)C3)(C(C)C)C(=O)N12` (stereo not given in full), 48.1% (inactive).
`COCCNC(=O)c1c(N)n(CCC(C)C)c2nc3ccccc3nc12`: the inhibition is 34.1% (inactive).
Regarding `Oc1ccc(/C=N/NP(=S)(c2ccccc2)c2ccccc2)cc1`, the inhibition is 8.7% (inactive).
Take `COc1ccc(OC)c(N2C(=O)NC(=O)C3(Cc4cc(C)ccc4N(C)C3)C2=O)c1` (stereo not given): the inhibition is -2.8% (inactive).
Consider `Oc1ccc2ccccc2c1CN1CC=C(c2ccccc2)CC1`, for which the inhibition was 38.8% (inactive).
With `O=C(NC1(C(F)(F)F)Oc2ccc(Cl)cc2O1)N1CCC2(CC1)OCCO2` (stereo not given), the inhibition is 70.3% (active).
Turning to `CN(C)[C@@H]1C(=O)C(C(N)=O)=C(O)[C@@]2(O)C(=O)C3=C(O)c4c(O)cccc4[C@@](C)(O)[C@H]3[C@H](O)[C@@H]12`, the inhibition was 52.6% (active).
In the case of `CCN(CC)S(=O)(=O)c1ccc(N=Cc2c(O)n(-c3ccccc3)c(=O)[nH]c2=O)cc1`, the inhibition is -8.6% (inactive).
Consider `CCCCNC(=O)c1c(N)n(Cc2ccc3c(c2)OCO3)c2nc3ccccc3nc12`, for which the inhibition was 69.1% (active).
Consider `CCSc1cc(C2C(C#N)=C(N)Oc3n[nH]c(C)c32)c(C)o1` (stereo not given), for which the inhibition was -0.6% (inactive).
Regarding `O=c1[nH]c(=S)n(-c2ccccc2)c(O)c1/C=N/N1CCOCC1`, the inhibition was 3.4% (inactive).
To `COC(=O)CC1=C(C(=O)OC)C2(C(=O)Nc3c(C)cccc32)C(C#N)=C(N)O1` (stereo not given) belongs 4.4% (inactive).
On to `O=c1[nH]c(=O)n(Cc2ccc(F)cc2)c(O)c1C=NCC1CCCO1` (stereo not given), for which the inhibition was -20.4% (inactive).
`Nc1c(C(=O)NCCCc2ccccc2)c2nc3ccccc3nc2n1Cc1cccs1`: the inhibition is 17.4% (inactive).
For the compound `CCN(CC)c1ccc(N=Cc2c(O)n(Cc3ccccc3)c(=O)[nH]c2=O)cc1`, the inhibition is 13.5% (inactive) and 50.6% (active).
To `CNC(=O)Oc1ccc(-c2cn3cc(C)ccc3n2)cc1` belongs 4.6% (inactive); to `CCCCNC(=O)c1c(N)n(CCCOC)c2nc3ccccc3nc12`, 40.9% (inactive).
With `CN(C)c1ccc(N=Cc2c(O)n(CCC3=CCCCC3)c(=O)[nH]c2=O)cc1`, the inhibition is 28.9% (inactive).
Take `CC(=O)c1ccc(OC(NC(=O)c2ccco2)C(Cl)(Cl)Cl)cc1` (stereo not given): the inhibition is 7.7% (inactive).
Take `O=C(COC(=O)Cc1ccccc1)Nc1ccc(Cl)cn1`: the inhibition is -6.1% (inactive).
As for `C=CCn1c(O)c(C(CC)=Nc2cc(OC)ccc2OC)c(=O)[nH]c1=O`, the figure is 55.7% (active); as for `O=C(NC1(C(F)(F)F)Oc2ccccc2O1)N1CCC2(CC1)OCCO2`, 3.8% (inactive); as for `c1cncc(C2CCCCN2Cc2ccc3c(c2)OCO3)c1` (stereo not given), 4.9% (inactive).
As to `COc1ccc(N2C(=O)NC(=O)/C(=C\c3ccc([N+](=O)[O-])s3)C2=O)cc1`, the inhibition is -53.3% (inactive).
With `CCCOC(=O)c1c(N)n(Cc2cccs2)c2nc3ccccc3nc12`, the inhibition is -0.8% (inactive).
For `Cc1cc(OCc2nn[nH]n2)c2c3c(c(=O)oc2c1)CCCC3`, the inhibition was -9.2% (inactive).
To `CCN(CC)c1ccc(N=Cc2c(O)n(-c3ccc(Cl)cc3)c(=O)[nH]c2=O)cc1` belongs 39.5% (inactive); to `O=[N+]([O-])c1ccc(N2CCCC2)c(F)c1Br`, 8.1% (inactive); to `CCN1CCN(Cc2cc(OC)c(OC)cc2[N+](=O)[O-])CC1`, 59.2% (active).
On to `CC(C)CNC(=O)c1c(N)n(Cc2ccc3c(c2)OCO3)c2nc3ccccc3nc12`, for which the inhibition is 35.4% (inactive).
For `COc1cc(NC(=O)CN2C3CCC2CC(O)(c2cccnc2)C3)cc(OC)c1` (stereo not given), the inhibition is 5.3% (inactive).
For `CCN(CC)c1ccc(N=Cc2c(O)n(-c3ccccc3C)c(=O)[nH]c2=O)cc1`, the inhibition was 19.9% (inactive).
Take `CCc1cccc(C)c1NC(=S)N1CC2CC(C1)c1cccc(=O)n1C2` (stereo not given): the inhibition is -3.9% (inactive).
To `CCOCCCn1c(N)c(C(=O)Nc2sc3c(c2C(=O)OC)CCCC3)c2nc3ccccc3nc21` belongs 62.1% (active).
With `CC(C)CCNC(=O)c1c(N)n(Cc2ccc3c(c2)OCO3)c2nc3ccccc3nc12`, the inhibition is 41.6% (inactive).
On to `CC1CN(c2ccc([N+](=O)[O-])cc2Cl)CCN1` (stereo not given), for which the inhibition is 49.1% (inactive).
As for `CCCCn1c(O)c(C(CC)=Nc2ccc(OC)cc2OC)c(=O)[nH]c1=O`, the figure is 17.6% (inactive); as for `O=C(NC[P+](=O)O)OCc1ccccc1`, -7% (inactive).
Turning to `CCOc1ccccc1-n1c(O)c(C=Nc2ccc(N(CC)CC)cc2)c(=O)[nH]c1=O`, the inhibition was 59.3% (active).
For `COc1ccc(N=C(C)c2c(O)n(C)c(=O)n(C)c2=O)c(OC)c1`, the inhibition is -2.6% (inactive).
Consider `CC(=O)NC1C(OC(=O)Cc2ccccc2)OC(COC(C)=O)C(OC(C)=O)C1OC(C)=O` (stereo not given), for which the inhibition was -6% (inactive).
For the compound `COc1cc(/C=C2/C(=O)NC(=O)N(c3ccccc3)C2=O)ccc1O`, the inhibition is 1.2% (inactive).
As for `O=C1c2ccccc2C(=O)N1Cc1nc2ccccc2c(=O)n1-c1ccc(Br)cn1`, the figure is -1.8% (inactive); as for `Cc1ccccc1OP(N)(=O)Oc1ccccc1C`, 3% (inactive).
Take `CCC(=O)N1CC(=O)Nc2ccc(Br)cc2C1c1ccccc1` (stereo not given): the inhibition was 2.3% (inactive).
Regarding `CN(C)[C@@H]1C(=O)C(C(N)=O)=C(O)[C@@]2(O)C(=O)C3=C(O)c4c(O)ccc(Cl)c4[C@@](C)(O)C3C[C@@H]12` (stereo not given in full), the inhibition was 16.4% (inactive).
On to `O=c1[nH]c(=O)n(Cc2ccccc2Cl)c(O)c1C=Nc1ccc(F)cc1`, for which the inhibition is 13.7% (inactive).
With `CC(C)N1CCN(c2ccc(O)cc2)CC1`, the inhibition is 65% (active).
As to `O=C(CN1CC(c2ccccc2)CC1=O)Nc1cccc(F)c1` (stereo not given), the inhibition was 3.7% (inactive).
In the case of `Nc1ccncc1Cl`, the inhibition is -4.4% (inactive).
Regarding `CCCC1(CCC)C(=O)NC(=Nc2ccc(C)cc2)NC1=O`, the inhibition was 2.5% (inactive).
To `CN1CCN(c2ccc(N)cc2)CC1` belongs 11.3% (inactive).
On to `CCOC(=O)c1c(NC(=O)c2c(N)n(CCCOC)c3nc4ccccc4nc23)sc2c1CCCC2`, for which the inhibition was 24.1% (inactive).
In the case of `Oc1ccccc1/C=N/NP(=S)(c1ccccc1)c1ccccc1`, the inhibition is 10.4% (inactive).
With `COc1ccc(C(C)=O)cc1CC(C(=O)c1ccc(C)cc1)N(C)C` (stereo not given), the inhibition was 4.6% (inactive).
As to `CCN(CC)c1ccc(/C=C2\C(=O)NC(=O)N(CC3CCCO3)C2=O)cc1` (stereo not given), the inhibition is -4.6% (inactive).
Take `COc1ccc(OC)c(N2C(=O)NC(=O)/C(=C/c3ccc([N+](=O)[O-])s3)C2=O)c1`: the inhibition was 56.6% (active).
To `COc1cc(CN2CCCC(C(=O)c3sccc3C)C2)cc(Cl)c1O` (stereo not given) belongs 14% (inactive); to `COc1ccccc1NC1=NCCS1`, -1% (inactive); to `COc1cc2c(cc1O)CC1c3c(cc(O)c(OC)c3-2)CCN1C` (stereo not given), 52.5% (active).
As for `CCOc1ccccc1-n1c(O)c(C=NCCCN(CC)CC)c(=O)[nH]c1=O`, the figure is -2.3% (inactive).
As for `CC(=O)c1c(O)n(C)c(=S)n(-c2ccccc2)c1=O`, the figure is -1.3% (inactive); as for `CC(=NCCN1CCCCC1)c1c(O)n(-c2ccc(Cl)cc2)c(=O)[nH]c1=O`, 2.8% (inactive); as for `CC(C)[C@H]1C(=O)N2CCC[C@H]2[C@]2(O)O[C@](NC(=O)[C@@H]3C=C4c5cccc6[nH]cc(c56)C[C@H]4N(C)C3)(C(C)C)C(=O)N12`, 0.6% (inactive).
Regarding `CN1C(=O)C(=Cc2ccc(-c3cccc(Cl)c3)o2)C(=O)N(C)C1=O`, the inhibition was -7.8% (inactive).
Turning to `COc1ccc(OC)c(N2Cc3ccccc3C2=N)c1`, the inhibition was -9.9% (inactive).

The term inhibition denotes the change of the read-out against control, counted positive when it falls.
